# Test results: PubChem BioAssay AID493242 (Broad Institute, 2011)
# Potency and affinity values are given separately. Calls of active or inactive are those of the source. Where a call stands in place of a potency, no number is given. No rule for the calls is given here.
# Biological target: Replicative DNA helicase DnaB (Mycobacterium tuberculosis (strain ATCC 25618 / H37Rv)) (UniProt P9WMR3)
# Experiment: DnaB intein splicing inhibition, Mycobacterium tuberculosis H37Rv, biochemical plate reader, confirmatory dose response (AID 493242)
# Chain of Replicative DNA helicase DnaB (Mycobacterium tuberculosis (strain ATCC 25618 / H37Rv)) (P9WMR3 whole entry, looked up): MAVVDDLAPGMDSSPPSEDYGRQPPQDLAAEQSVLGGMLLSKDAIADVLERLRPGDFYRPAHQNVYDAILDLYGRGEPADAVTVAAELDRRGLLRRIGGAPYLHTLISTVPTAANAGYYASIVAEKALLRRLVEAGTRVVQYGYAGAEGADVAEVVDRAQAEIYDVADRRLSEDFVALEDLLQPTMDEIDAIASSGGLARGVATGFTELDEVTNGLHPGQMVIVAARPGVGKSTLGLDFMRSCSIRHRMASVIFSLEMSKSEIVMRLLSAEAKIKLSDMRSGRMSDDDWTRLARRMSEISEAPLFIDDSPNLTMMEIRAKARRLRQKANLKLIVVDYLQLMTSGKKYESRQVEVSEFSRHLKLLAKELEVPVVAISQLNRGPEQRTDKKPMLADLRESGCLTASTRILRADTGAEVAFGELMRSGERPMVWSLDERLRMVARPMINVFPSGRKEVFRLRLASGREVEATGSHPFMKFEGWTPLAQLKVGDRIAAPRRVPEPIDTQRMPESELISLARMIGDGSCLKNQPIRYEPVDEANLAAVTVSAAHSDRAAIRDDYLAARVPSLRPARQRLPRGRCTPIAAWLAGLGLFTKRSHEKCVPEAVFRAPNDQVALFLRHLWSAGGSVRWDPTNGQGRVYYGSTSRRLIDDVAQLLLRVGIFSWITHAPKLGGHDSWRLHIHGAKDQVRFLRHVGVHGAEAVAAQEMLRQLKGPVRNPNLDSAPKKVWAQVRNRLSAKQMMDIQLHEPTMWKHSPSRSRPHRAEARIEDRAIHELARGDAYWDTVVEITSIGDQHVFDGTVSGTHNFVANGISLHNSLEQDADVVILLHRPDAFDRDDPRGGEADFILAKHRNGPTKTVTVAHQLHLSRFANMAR
structure (smiles),measurement,value
Nc1cn(-c2ccccc2)nc1-c1ccc(F)cc1,outcome,inactive
